Source: PubChem BioAssay (NCI)
This is part of a sample that, as a whole, favours compounds with a hit. Of some 83,000 tested, about 20% had one in any assay.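 Each cell line was grown in a 96-well plate and treated with one concentration of compound for 48 hours. Values below 10 were considered active.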 The source made the active and inactive calls.

Key:
Test in all cases: NCI-60 one-dose screen, 48 h (100 = growth as untreated, 0 = no growth, -100 = all killed)
Settings in all cases: 10 µM unless noted
SK-MEL-2 melanoma = tested on: SK-MEL-2 melanoma
EKVX NSCLC = tested on: EKVX NSCLC
SN12C renal = tested on: SN12C renal
UO-31 renal = tested on: UO-31 renal
TK-10 renal = tested on: TK-10 renal
ACHN renal = tested on: ACHN renal
CAKI-1 renal = tested on: CAKI-1 renal
A498 renal = tested on: A498 renal
CCRF-CEM leukemia = tested on: CCRF-CEM leukemia
MOLT-4 leukemia = tested on: MOLT-4 leukemia
SR leukemia = tested on: SR leukemia
RPMI-8226 leukemia = tested on: RPMI-8226 leukemia
OVCAR-8 ovarian = tested on: OVCAR-8 ovarian
OVCAR-5 ovarian = tested on: OVCAR-5 ovarian
OVCAR-4 ovarian = tested on: OVCAR-4 ovarian
SK-OV-3 ovarian = tested on: SK-OV-3 ovarian
IGROV1 ovarian = tested on: IGROV1 ovarian
OVCAR-3 ovarian = tested on: OVCAR-3 ovarian
HS 578T breast = tested on: HS 578T breast
NCI/ADR-RES ovarian = tested on: NCI/ADR-RES ovarian

Measured: growth

CCN(CC)CCN1C(=O)c2c(c(C)c3c(oc4ccc(O)cc43)c2C)C1=O
active: SN12C renal -41.9% | UO-31 renal -92.4% | TK-10 renal -13.9% | ACHN renal -80.4% | CAKI-1 renal -6.73% | CCRF-CEM leukemia -14.7% | RPMI-8226 leukemia -37.3% | OVCAR-8 ovarian -5.2% | IGROV1 ovarian 1.64% | OVCAR-3 ovarian -68.2%
inactive: SK-MEL-2 melanoma 89% | EKVX NSCLC 83.2% | A498 renal 91.7% | MOLT-4 leukemia 10.2% | SR leukemia 28.5% | OVCAR-5 ovarian 97.6% | OVCAR-4 ovarian 14.9% | SK-OV-3 ovarian 101% | HS 578T breast 72.9% | NCI/ADR-RES ovarian 21.7%

CN1CCN(Cc2ccc(NC(=O)c3cncc(C#Cc4cnc(N)c5ncccc45)c3)cc2C(F)(F)F)CC1
inactive: EKVX NSCLC 33.3% | CCRF-CEM leukemia 19.3% | MOLT-4 leukemia 14.5% | SR leukemia 12.4% | RPMI-8226 leukemia 19.5% | OVCAR-3 ovarian 15.3%
active: SK-MEL-2 melanoma -77.3% | SN12C renal -33.2% | UO-31 renal -92.3% | TK-10 renal -63.8% | ACHN renal -75.6% | CAKI-1 renal -23.9% | A498 renal -27% | OVCAR-8 ovarian -29% | OVCAR-5 ovarian -26.5% | OVCAR-4 ovarian -21.9% | SK-OV-3 ovarian 2.59% | IGROV1 ovarian -50.8% | NCI/ADR-RES ovarian -55.3%

Cc1cccc(Oc2ccc(Nc3ncnc4ccc(NC(=O)CN5CCN(C)CC5)cc34)cc2Cl)c1
inactive: EKVX NSCLC 25.1% | SN12C renal 46.4% | UO-31 renal 22.2% | TK-10 renal 18.8% | CAKI-1 renal 12.9% | OVCAR-8 ovarian 13.2% | OVCAR-5 ovarian 68.2% | OVCAR-3 ovarian 10.1% | NCI/ADR-RES ovarian 46.9%
active: SK-MEL-2 melanoma -70.7% | ACHN renal -7.41% | A498 renal 5.9% | CCRF-CEM leukemia 4.6% | MOLT-4 leukemia 3.77% | SR leukemia 4.43% | RPMI-8226 leukemia -27.9% | OVCAR-4 ovarian -13.5% | SK-OV-3 ovarian 6.73% | IGROV1 ovarian -21.9% | HS 578T breast -2.13%

CN(C)CCCNC(=O)c1cncnc1Nc1ccc(OCc2cccc(F)c2)c(Cl)c1
inactive: EKVX NSCLC 62.8% | SN12C renal 28.7% | OVCAR-5 ovarian 36.1% | OVCAR-4 ovarian 25.7% | NCI/ADR-RES ovarian 43.3%
active: SK-MEL-2 melanoma -35.7% | UO-31 renal -4.99% | TK-10 renal -71.7% | ACHN renal -36.8% | CAKI-1 renal -19.3% | A498 renal -8.81% | CCRF-CEM leukemia -34.2% | MOLT-4 leukemia -40.9% | SR leukemia -48.5% | RPMI-8226 leukemia -14.6% | OVCAR-8 ovarian 1.06% | SK-OV-3 ovarian -24% | IGROV1 ovarian 1.4% | OVCAR-3 ovarian 6.33% | HS 578T breast -30%

C=CC(=O)Nc1ccc(Nc2nccc(-c3ccc(N4CCCC4)c(C#N)c3)n2)cc1
inactive: EKVX NSCLC 66.6% | SN12C renal 41.4% | UO-31 renal 21% | TK-10 renal 26.1% | ACHN renal 19.6% | CAKI-1 renal 18.7% | CCRF-CEM leukemia 16.7% | OVCAR-8 ovarian 65.9% | OVCAR-5 ovarian 73.4% | OVCAR-4 ovarian 47.3% | IGROV1 ovarian 35.9% | OVCAR-3 ovarian 14.1% | NCI/ADR-RES ovarian 57.2%
active: SK-MEL-2 melanoma -0.218% | A498 renal -36.9% | MOLT-4 leukemia -8.84% | SR leukemia -3.35% | RPMI-8226 leukemia -10.3% | SK-OV-3 ovarian 8.26%

CCN(CC)CCCN1C(=O)c2c(c(C)c3c(oc4ccc(OC)cc43)c2C)C1=O
inactive: SK-MEL-2 melanoma 108% | EKVX NSCLC 105% | SN12C renal 100% | UO-31 renal 64.5% | TK-10 renal 110% | ACHN renal 42.8% | CAKI-1 renal 92.6% | A498 renal 99.1% | CCRF-CEM leukemia 93.9% | MOLT-4 leukemia 96.4% | SR leukemia 102% | RPMI-8226 leukemia 99.3% | OVCAR-8 ovarian 93.3% | OVCAR-5 ovarian 114% | OVCAR-4 ovarian 117% | SK-OV-3 ovarian 109% | IGROV1 ovarian 94.6% | OVCAR-3 ovarian 108% | HS 578T breast 99.2% | NCI/ADR-RES ovarian 95.7%

N[C@H]1CCC[C@@H]1NCCCCN1C(=O)c2cccc3cc([N+](=O)[O-])cc(c23)C1=O
inactive: SK-MEL-2 melanoma 84.2% | EKVX NSCLC 73.2% | SN12C renal 29.7% | UO-31 renal 66% | TK-10 renal 44.5% | ACHN renal 22.4% | CAKI-1 renal 94.3% | A498 renal 62.6% | RPMI-8226 leukemia 58.3% | OVCAR-8 ovarian 37.1% | OVCAR-5 ovarian 73.6% | OVCAR-4 ovarian 44.5% | SK-OV-3 ovarian 42.1% | IGROV1 ovarian 34.5% | OVCAR-3 ovarian 53% | NCI/ADR-RES ovarian 77%
active: CCRF-CEM leukemia 2.24% | MOLT-4 leukemia 0.264% | SR leukemia -6.77%

CC/C=C\CCC/C=C1/C(=O)C=C[C@@H]1C/C=C\CCCC(=O)OC
active: CCRF-CEM leukemia 3.2% | MOLT-4 leukemia 3.52% | SR leukemia 2.36% | RPMI-8226 leukemia 1.41%
inactive: SK-MEL-2 melanoma 87.3% | EKVX NSCLC 99.3% | SN12C renal 11.6% | UO-31 renal 69.8% | TK-10 renal 100% | ACHN renal 42.9% | CAKI-1 renal 54.1% | A498 renal 95.9% | OVCAR-8 ovarian 14.2% | OVCAR-5 ovarian 73.5% | OVCAR-4 ovarian 76.6% | SK-OV-3 ovarian 119% | IGROV1 ovarian 84.2% | OVCAR-3 ovarian 26.7% | HS 578T breast 37.2% | NCI/ADR-RES ovarian 25.9%

COc1ccc(/C=C(/c2ccccc2)[N+](=O)[O-])c(OC)c1
inactive: EKVX NSCLC 36.2% | A498 renal 51.5% | OVCAR-8 ovarian 15.8% | OVCAR-4 ovarian 14.4% | SK-OV-3 ovarian 42.7%
active: SK-MEL-2 melanoma -6.4% | SN12C renal -20.5% | UO-31 renal -97.6% | TK-10 renal -26% | ACHN renal -72.4% | CAKI-1 renal -25.5% | CCRF-CEM leukemia 7.93% | MOLT-4 leukemia 6.93% | SR leukemia 6.7% | RPMI-8226 leukemia 1.5% | OVCAR-5 ovarian -9.82% | IGROV1 ovarian -35.9% | OVCAR-3 ovarian -80.6% | NCI/ADR-RES ovarian -4.93%

Cc1ccc(CNc2ccc3nc(CCC(C)C)[nH]c3c2)cc1
inactive: SK-MEL-2 melanoma 107% | EKVX NSCLC 96% | SN12C renal 85.9% | UO-31 renal 68.6% | TK-10 renal 113% | ACHN renal 99.3% | CAKI-1 renal 89.1% | A498 renal 97.1% | CCRF-CEM leukemia 93.7% | MOLT-4 leukemia 81.4% | SR leukemia 85.9% | RPMI-8226 leukemia 87.4% | OVCAR-8 ovarian 89.9% | OVCAR-5 ovarian 101% | OVCAR-4 ovarian 85.1% | SK-OV-3 ovarian 100% | IGROV1 ovarian 77.4% | OVCAR-3 ovarian 88.9% | NCI/ADR-RES ovarian 89.6%

COC(=O)/C=C1/SC(=Nc2ccc([N+](=O)[O-])cc2)N(CCc2c[nH]c3ccc(O)cc23)C1=O
inactive: SK-MEL-2 melanoma 39.7% | EKVX NSCLC 64.7% | SN12C renal 45.8% | UO-31 renal 53.5% | TK-10 renal 85.2% | ACHN renal 53.4% | CAKI-1 renal 71.4% | A498 renal 80.5% | CCRF-CEM leukemia 10.9% | MOLT-4 leukemia 10.9% | OVCAR-8 ovarian 38.4% | OVCAR-5 ovarian 86.4% | OVCAR-4 ovarian 45.1% | SK-OV-3 ovarian 61.3% | IGROV1 ovarian 42.6% | OVCAR-3 ovarian 50.9% | NCI/ADR-RES ovarian 43.9%
active: SR leukemia -22.5% | RPMI-8226 leukemia 8.49%

O=C(Nc1ccc(Br)cc1)C1=NCCCCN1
inactive: SK-MEL-2 melanoma 103% | EKVX NSCLC 86.1% | SN12C renal 94.7% | UO-31 renal 67.6% | TK-10 renal 93.4% | ACHN renal 64.1% | CAKI-1 renal 52.4% | A498 renal 95.7% | CCRF-CEM leukemia 84.5% | MOLT-4 leukemia 96.5% | SR leukemia 107% | RPMI-8226 leukemia 94.3% | OVCAR-8 ovarian 74.8% | OVCAR-5 ovarian 84.6% | OVCAR-4 ovarian 96.5% | SK-OV-3 ovarian 96.1% | IGROV1 ovarian 87.5% | OVCAR-3 ovarian 103% | HS 578T breast 97.1% | NCI/ADR-RES ovarian 82.5%

CN1C(=O)/C(=C2\SC(=Nc3ccccc3)N(Nc3ccccc3)C2=O)c2ccccc21
inactive: SK-MEL-2 melanoma 108% | EKVX NSCLC 101% | SN12C renal 97.8% | UO-31 renal 61.4% | TK-10 renal 148% | ACHN renal 95.3% | CAKI-1 renal 74.2% | A498 renal 103% | CCRF-CEM leukemia 103% | MOLT-4 leukemia 101% | SR leukemia 117% | RPMI-8226 leukemia 106% | OVCAR-8 ovarian 102% | OVCAR-5 ovarian 104% | OVCAR-4 ovarian 111% | SK-OV-3 ovarian 98% | OVCAR-3 ovarian 110% | HS 578T breast 107% | NCI/ADR-RES ovarian 102%

C=C(CNCCc1ccc(O)cc1)[C@@H]1CC[C@]2(CO)CC[C@]3(C)[C@H](CC[C@@H]4[C@@]5(C)CCC(=O)C(C)(C)[C@@H]5CC[C@]43C)[C@@H]12
inactive: SK-MEL-2 melanoma 37.5% | EKVX NSCLC 80% | SN12C renal 24.5% | UO-31 renal 27.1% | TK-10 renal 67.4% | ACHN renal 12.6% | CAKI-1 renal 58.2% | A498 renal 84.1% | OVCAR-5 ovarian 90% | OVCAR-4 ovarian 58.1% | SK-OV-3 ovarian 92.4% | OVCAR-3 ovarian 39.7% | HS 578T breast 51.9% | NCI/ADR-RES ovarian 33%
active: CCRF-CEM leukemia -9.98% | MOLT-4 leukemia 1.2% | SR leukemia -24.9% | RPMI-8226 leukemia -12.2% | OVCAR-8 ovarian -70.3%

CCCCCCCCCCCCCOC(=O)c1c(C)[nH]c(/C=C2\N=C(c3ccc[nH]3)C=C2OC)c1C
active: SK-MEL-2 melanoma -42.1% | UO-31 renal -54.4% | ACHN renal 8.11% | CAKI-1 renal -7.49% | SR leukemia -10.8%
inactive: EKVX NSCLC 52.3% | SN12C renal 40.7% | TK-10 renal 34.4% | A498 renal 10.3% | CCRF-CEM leukemia 17.8% | MOLT-4 leukemia 22.8% | RPMI-8226 leukemia 11.2% | OVCAR-8 ovarian 18.3% | OVCAR-5 ovarian 44% | OVCAR-4 ovarian 55.8% | SK-OV-3 ovarian 47.4% | IGROV1 ovarian 22% | OVCAR-3 ovarian 11.3% | NCI/ADR-RES ovarian 22.5%
